A short description of experiment [1]: qHTS assay to identify small molecule agonists of the peroxisome proliferator-activated receptor delta (PPARd) signaling pathway - cell viability counter screen (AID 743211). Note: nearly all actives have a fitted effect of over 55% in size. Note: potency is the fitted concentration of half-maximal effect. In short, it runs like this:
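Tox21 library compounds, delivered in DMSO, were incubated 17 h with PPARd-bla HEK293H cells; cytotoxicity was taken from CellTiter-Glo luminescence read 30 min after reagent addition.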

Experiment [2] concerns the target Peroxisome proliferator-activated receptor delta (Homo sapiens) (UniProt Q03181). Description: qHTS assay to identify small molecule agonists of the peroxisome proliferator-activated receptor delta (PPARd) signaling pathway (AID 743212; calls by dose curve). The procedure, abridged: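 Tox21 library screened in GeneBLAzer PPARd UAS-bla HEK293H cells. After compound treatment at 37 C, a FRET-based beta-lactamase substrate was applied for 2 h and fluorescence recorded.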

Experiment [3] in a line: qHTS assay to identify small molecule antagonists of the peroxisome proliferator-activated receptor delta (PPARd) signaling pathway - cell viability counter screen (AID 743213). Note: nearly all actives have a fitted effect of over 50% in size. The procedure, abridged: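 PPARd-bla HEK293H cells (3000/well) got compound plus 300 nM L165041 agonist for 17 h at 37 C. Viability in the same wells came from CellTiter-Glo luminescence after 30 min at room temperature.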

Experiment [4] in a line: qHTS assay to identify small molecule agonists of the farnesoid-X-receptor (FXR) signaling pathway - cell viability counter screen (AID 743218). Note: nearly all actives have a fitted effect of over 45% in size. The procedure, abridged: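 Cells were seeded, left 5 h at 37 C and 5% CO2, then dosed with compound in DMSO for 16 h. After the beta-lactamase FRET read, CellTiter-Glo was added and luminescence measured 30 min later.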
Experiment [5] can be described thus: qHTS assay to identify small molecule antagonists of the farnesoid-X-receptor (FXR) signaling pathway - cell viability counter screen (AID 743221; active = well fitted cell-killing curve with a large enough effect in the repeat runs, not every such curve was filed as active; note: nearly all actives have a fitted effect of over 50% in size). In short, it runs like this: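 Cytotoxicity is taken from ATP luminescence (CellTiter-Glo, 30 min, room temperature) in FXR-bla HEK 293T cells previously incubated 16 h at 37 C with compound and chenodeoxycholic acid at 50 uM final.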

Experiment [6] has as its target Vitamin D3 receptor (Homo sapiens) (UniProt P11473). Description: qHTS assay to identify small molecule agonists of the vitamin D receptor (VDR) signaling pathway (AID 743222; calls by dose curve). In short, it runs like this: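 Cells carrying a VDR-driven beta-lactamase reporter are seeded at 2,000 per well and rested 4 h. Compounds in DMSO are added for 16 h at 37C, and FRET substrate fluorescence is measured after 2 h at room temperature.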

For experiment [7] the target is unchanged. Description: qHTS assay to identify small molecule antagonists of the vitamin D receptor (VDR) signaling pathway (AID 743223; active = well fitted inhibition curve with a large enough effect in the signal ratio in the repeat runs, not every such curve was filed as active; the % refers to the signal ratio). The procedure, abridged:
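Quantitative HTS in VDR-bla reporter cells stimulated with 1alpha,25-dihydroxyvitamin D3, 3 nM final. Compound exposure 16 h, 37C, 5% CO2. Read-out: beta-lactamase FRET substrate fluorescence, 2 h RT.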

Experiment [8] in a line: qHTS assay to identify small molecule agonists of the vitamin D receptor (VDR) signaling pathway - cell viability counter screen (AID 743224). Note: series mostly up to about 63 µM; nearly all actives have a fitted effect of over 50% in size. The procedure, abridged: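 Cells: VDR-bla, 2,000/well, settled 4 h. Treatment: compounds in DMSO, 16 h, 37C/5% CO2. Readout: CellTiter-Glo luminescence after 30 min RT.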
Experiment [9] can be described thus: qHTS assay to identify small molecule agonists of the NFkB signaling pathway (AID 1159509; active = well fitted curve in the direction sought with a large enough effect in the signal ratio in the repeat runs, not every such curve was filed as active; the % refers to the signal ratio; note: series mostly up to about 61 µM). The procedure, abridged:
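Agonist activity was read as beta-lactamase-driven FRET change (460 and 530 nm emission, 405 nm excitation) following 1.5 hr substrate loading at room temperature. Beforehand, ME-180 NFkB-bla reporter cells were treated with compounds for 5 hr at 37 C.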

Experiment [10] is described as follows: qHTS assay to identify small molecule agonists of the NFkB signaling pathway - cell viability counter screen (AID 1159515; calls by dose curve; note: series mostly up to about 61 µM; nearly all actives have a fitted effect of over 55% in size). In short, it runs like this: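 Cells are seeded (2,000 NFkB-bla ME-180 per well), rested overnight, and dosed with DMSO-dissolved compounds for 5 hr at 37 C. Viability is then read by CellTiter-Glo luminescence after 30 min at room temperature.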

The nature of experiment [11]: qHTS assay to identify small molecule agonists of the endoplasmic reticulum stress response signaling pathway (AID 1159516; active = well fitted activation curve with a large enough effect in the signal ratio in the repeat runs, not every such curve was filed as active; the % refers to the signal ratio). The procedure, abridged: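 Cells are seeded at 1,500 per well and incubated overnight. Compounds in DMSO are added for 5 hr at 37 C, then beta-lactamase FRET substrate for 2 hr at room temperature, and fluorescence at 460 and 530 nm is measured.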

Experiment [12] is described as follows: qHTS assay to identify small molecule antagonists of the retinoid-related orphan receptor gamma (ROR-gamma) signaling pathway - cell viability counter screen (AID 1159520). Note: nearly all actives have a fitted effect of over 50% in size. In short, it runs like this: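 Tet-on ROR gamma CHO cells were given compounds for 2 hr, then doxycycline hyclate at 1 uM final, and incubated 16 hr at 37 C. Viability was measured as ATP content by CellTiter-Glo luminescence.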

Experiment [13] deals with Nuclear receptor ROR-gamma (Homo sapiens) (UniProt P51449). Description: qHTS assay to identify small molecule antagonists of the retinoid-related orphan receptor gamma (ROR-gamma) signaling pathway (AID 1159521; note: nearly all actives have a fitted effect of over 50% in size; note: potency is the fitted concentration of half-maximal effect). The procedure, abridged:
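Inducible-expression reporter assay: doxycycline (1 uM final) switched on RORγ in CHO cells bearing a ROR response element-luciferase construct, with test compounds present from 2 h beforehand. Decreased luminescence after 16 h defined antagonist activity.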

A short description of experiment [14]: qHTS assay to identify small molecule agonists of the AP-1 signaling pathway - cell viability counter screen (AID 1159525; calls by dose curve; note: nearly all actives have a fitted effect of over 55% in size). In short, it runs like this:
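Same-well cytotoxicity counter screen of the Tox21 10K library in ME-180 cells. The readout is ATP-dependent luminescence after 5 h compound treatment. Data are normalised to DMSO and tetra n-octyl ammonium bromide controls.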

Experiment [15] is described as follows: qHTS assay to identify small molecule agonists of the AP-1 signaling pathway (AID 1159526; calls by dose curve).
In experiment [16] the target is Bile acid receptor (Homo sapiens) (UniProt Q96RI1). Description: qHTS assay to identify small molecule agonists of the farnesoid-X-receptor (FXR) signaling pathway (AID 743220; active = well fitted activation curve with a large enough effect in the signal ratio in the repeat runs, not every such curve was filed as active; the % refers to the signal ratio). In short, it runs like this: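 FXR-UAS-bla HEK 293T cells carrying a UAS-driven beta-lactamase reporter were plated for 5 h at 37C/5% CO2, then exposed to DMSO-dissolved Tox21 10K compounds for 16 h at 37C. A LiveBLAzer B/G FRET substrate was loaded for 2 h at room temperature before fluorescence reading.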

Experiment [17] can be described thus: qHTS assay to identify small molecule antagonists of the vitamin D receptor (VDR) signaling pathway - cell viability counter screen (AID 743225). Note: nearly all actives have a fitted effect of over 50% in size. In short, it runs like this: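 Same-well multiplex: following 16 h treatment of HEK 293T cells carrying a UAS-driven beta-lactamase reporter with compound and agonist (3 nM final), and a 2 h FRET substrate step, CellTiter-Glo was added and luminescence read after 30 min.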

Experiment [18] can be described thus: qHTS assay to identify small molecule agonists of the endoplasmic reticulum stress response signaling pathway - cell viability counter screen (AID 1159517; calls by dose curve). In short, it runs like this: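 In parallel with the ESRE reporter read, cytotoxicity was scored by CellTiter-Glo luminescence (30 min, room temperature) on HeLa ESRE-bla cells dosed for 5 hr.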
The target of experiment [19] is Peroxisome proliferator-activated receptor delta (Homo sapiens) (UniProt Q03181). Description: qHTS assay to identify small molecule antagonists of the peroxisome proliferator-activated receptor delta (PPARd) signaling pathway (AID 743215; active = well fitted inhibition curve with a large enough effect in the signal ratio in the repeat runs, not every such curve was filed as active; the % refers to the signal ratio;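 note: cells stimulated with agonist L165041 at 300 nM final during compound exposure; series mostly up to about 62 µM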). The procedure, abridged: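 Cells: HEK293H with a UAS-driven beta-lactamase reporter responsive to PPARd. Compounds were co-added with L165041 (300 nM, final) and incubated 17 h at 37 C before a 2 h room-temperature FRET substrate step and fluorescence reading.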

Records with an inconclusive call do not appear. The source made the active and inactive calls. Unless noted, calls come from the whole dose curve; as a rule, active = well fitted curve in the direction sought with a large enough effect in the repeat runs; inconclusive = weak or mixed curves; inactive = no such curve, though single readings can be large; an effect the other way counts as inactive or inconclusive.

Chain of Peroxisome proliferator-activated receptor delta (Homo sapiens) (Q03181 whole entry, looked up): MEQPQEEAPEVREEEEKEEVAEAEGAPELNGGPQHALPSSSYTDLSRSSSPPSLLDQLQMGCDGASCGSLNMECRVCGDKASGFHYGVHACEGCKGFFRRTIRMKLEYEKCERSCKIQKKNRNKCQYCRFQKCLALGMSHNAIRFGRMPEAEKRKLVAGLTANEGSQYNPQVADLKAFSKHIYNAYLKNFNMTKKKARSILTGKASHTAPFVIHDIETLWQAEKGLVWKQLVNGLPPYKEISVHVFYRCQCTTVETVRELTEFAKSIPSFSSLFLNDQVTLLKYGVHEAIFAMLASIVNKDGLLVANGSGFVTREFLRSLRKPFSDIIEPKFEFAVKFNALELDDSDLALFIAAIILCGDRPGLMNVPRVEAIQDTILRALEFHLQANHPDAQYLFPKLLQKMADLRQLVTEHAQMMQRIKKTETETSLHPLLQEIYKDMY
Chain of Vitamin D3 receptor (Homo sapiens) (P11473 whole entry, looked up): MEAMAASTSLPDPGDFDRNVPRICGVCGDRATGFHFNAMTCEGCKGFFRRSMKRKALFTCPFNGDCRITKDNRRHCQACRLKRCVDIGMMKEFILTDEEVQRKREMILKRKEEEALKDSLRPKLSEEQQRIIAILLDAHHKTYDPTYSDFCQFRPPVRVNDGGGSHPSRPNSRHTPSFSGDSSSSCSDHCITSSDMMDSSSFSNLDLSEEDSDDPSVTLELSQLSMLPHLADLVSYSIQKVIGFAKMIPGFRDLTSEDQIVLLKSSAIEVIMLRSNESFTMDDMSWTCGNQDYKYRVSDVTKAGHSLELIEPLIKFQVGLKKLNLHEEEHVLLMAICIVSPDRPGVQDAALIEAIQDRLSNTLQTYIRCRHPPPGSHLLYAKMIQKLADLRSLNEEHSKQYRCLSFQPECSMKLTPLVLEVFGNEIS
Chain of Bile acid receptor (Homo sapiens) (Q96RI1 whole entry, looked up): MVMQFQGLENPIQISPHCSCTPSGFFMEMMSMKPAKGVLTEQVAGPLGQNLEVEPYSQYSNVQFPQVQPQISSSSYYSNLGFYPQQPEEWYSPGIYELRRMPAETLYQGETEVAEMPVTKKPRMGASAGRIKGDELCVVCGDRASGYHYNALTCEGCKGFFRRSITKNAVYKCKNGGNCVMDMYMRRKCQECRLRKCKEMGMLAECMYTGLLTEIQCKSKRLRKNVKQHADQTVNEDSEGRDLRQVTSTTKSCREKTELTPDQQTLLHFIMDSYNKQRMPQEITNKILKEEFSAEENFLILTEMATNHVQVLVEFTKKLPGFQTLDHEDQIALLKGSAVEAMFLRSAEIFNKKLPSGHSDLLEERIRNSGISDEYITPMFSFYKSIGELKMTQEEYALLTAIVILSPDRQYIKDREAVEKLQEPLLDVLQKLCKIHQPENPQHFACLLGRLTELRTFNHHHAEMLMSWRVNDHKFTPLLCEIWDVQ

Consider `C[Si]1(C)O[Si](C)(C)O[Si](C)(C)O1`, for which the Potency entry in experiment [1], in [2], in experiment [3], in [4], in experiment [5] and in experiment [8] was “inactive” in each case. In addition, the Potency result in experiment [12] and in experiment [13] was “inactive” throughout. In addition, the call in experiment [6], in experiment [7], in experiment [9], in [10], in [11] and in experiment [14] was inactive. In addition, the call in experiment [15] was inactive.
For `COc1cc2ncnc(Nc3ccc(F)c(Cl)c3)c2cc1OCCCN1CCOCC1`, the Potency in experiment [1] was 29.8 µM (active); in experiment [13], 11.9 µM (active). Besides, the Potency result in experiment [16], in [8] and in experiment [17] was “inactive” throughout. The compound was called inactive in experiment [6], in [7], in [9], in experiment [10], in experiment [11] and in [18]. Further, the call in [15] was inactive.
Take `COCc1c(C(C)C)nc(C(C)C)c(/C=C/[C@@H](O)C[C@@H](O)CC(=O)O)c1-c1ccc(F)cc1`: the Potency entry in experiment [1], in experiment [2], in experiment [19], in experiment [4], in experiment [8] and in experiment [17] was “inactive” each time. The result in experiment [6], in [9], in experiment [10], in experiment [11], in experiment [18] and in experiment [14] was inactive. In addition, in experiment [15], the call was inactive.
For `Cc1cc(O)c2c(O)c3c(O)cccc3cc2c1`, the Potency entry in experiment [1], in experiment [3], in experiment [4], in experiment [5], in [17] and in [12] was “inactive” each time. For the same compound, the result in experiment [9], in [10], in experiment [11], in experiment [14] and in [15] was inactive.
As to `O=C(CCCN1CCC(O)(c2ccc(Br)cc2)CC1)c1ccc(F)cc1`, the Potency entry in [2], in experiment [3], in [8], in experiment [17] and in [12] was “inactive” in each case. The compound was classed as inactive in experiment [6], in experiment [7], in experiment [9], in experiment [10], in [11] and in [14]. Also, the outcome in experiment [15] was inactive.
Turning to `NC(=O)Nc1ccc(Cl)cc1`, the Potency result in experiment [1], in experiment [2], in experiment [3], in experiment [4], in experiment [5] and in [8] was “inactive” in each case. The Potency entry in experiment [17] and in experiment [12] was “inactive” throughout. In addition, the compound was called inactive in [6], in [7], in experiment [9], in [10], in experiment [11] and in [14]. Also, the call in experiment [15] was inactive.
As for `COC(=O)Nc1nc2ccc(C(=O)c3cccs3)cc2[nH]1`, the Potency entry in experiment [16], in experiment [8], in experiment [17] and in [12] was “inactive” throughout. Moreover, the compound was classed as inactive in [6], in [9], in experiment [10], in [11] and in [14].
Turning to `CC1(C)O[C@@H]2C[C@H]3[C@@H]4CCC5=CC(=O)C=C[C@]5(C)[C@H]4[C@@H](O)C[C@]3(C)[C@]2(C(=O)CO)O1`, the Potency entry in experiment [1], in [3], in [4], in experiment [5], in experiment [8] and in experiment [12] was “inactive” throughout. Moreover, the call in experiment [6], in experiment [7], in experiment [9], in experiment [10], in experiment [11] and in experiment [14] was inactive.
With `CCn1nc(C)c2c1C(=O)NCC(c1ccc(O)cc1)=N2`, the Potency result in experiment [1], in experiment [2], in experiment [3], in experiment [4], in [5] and in experiment [8] was “inactive” throughout. The Potency result in experiment [17] and in experiment [12] was “inactive” throughout. The outcome in [6], in [9], in experiment [10], in [11], in experiment [14] and in experiment [15] was inactive.

The values above are taken from PubChem BioAssay (Tox21).
